MsrA inhibitor – inhibits bovine methionine sulfoxide reductase A. 360,000 tested, 0.75% active. purified bovine MsrA, absorbance read-out. inhibition, % at 15.5 µM. AID 651718; in the data active = inhibition above about 4.5%;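 note: 0% = vehicle wells with enzyme and 100% = reference inhibitor wells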
PKA-R2B activ – activators of human PKA-R2B complex; P22694+P31323; 340,000 tested, 0.079% active; PKA-R2B holoenzyme dissociation, Cy5-IP20 fluorescence polarization; R2B truncated from residue 108, S112A mutant; 0% DMSO only, 100% 113 µM cGMP; activation, % at 11.4 µM;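 active = activation above a cutoff set at the mean over all compounds plus 3 SD, cut at about 18% in these data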;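 note: higher means more holoenzyme dissociation and a rise in polarization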
Target sequence (P31323 whole entry, looked up, other chains not shown, the tested form may be a part): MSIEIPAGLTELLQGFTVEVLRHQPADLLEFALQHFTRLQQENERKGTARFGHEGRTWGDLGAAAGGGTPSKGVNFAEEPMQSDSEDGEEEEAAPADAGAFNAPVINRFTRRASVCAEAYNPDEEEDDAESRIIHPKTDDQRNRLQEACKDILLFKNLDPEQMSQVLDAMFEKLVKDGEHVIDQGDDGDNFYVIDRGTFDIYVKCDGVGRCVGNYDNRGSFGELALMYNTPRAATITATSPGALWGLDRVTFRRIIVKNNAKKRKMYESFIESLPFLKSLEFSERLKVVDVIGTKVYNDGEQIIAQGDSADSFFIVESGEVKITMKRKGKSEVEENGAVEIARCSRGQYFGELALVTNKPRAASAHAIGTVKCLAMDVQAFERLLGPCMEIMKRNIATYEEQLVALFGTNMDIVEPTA
bovine MsrA act – bovine methionine sulfoxide reductase A activation; purified bovine MsrA, absorbance read-out; activation, % at 10.6 µM; 360,000 tested, 0.3% active; AID 602163; in the data active = activation above about 7.5%;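 note: 0% = vehicle and 100% = reference activator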
PKA-R1A act – PKA-R1A complex activation. activation, % at 11.4 µM. AID 504707. 340,000 tested, 0.083% active. P00514+P68181. PKA-R1A dissociation, Cy5-IP20 fluorescence polarization; scaled: DMSO 0%, 113 µM cGMP 100%;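 active = percent activation above the mean of all tested compounds plus 3 SD, cut at about 19% in these data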;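 note: higher means more PKAc released from R1A so a rise in polarization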
Mot1-301 SUMO – SUMOylation pathway inhibition by Mot1-301 growth rescue; S. cerevisiae Mot1-301 growth rescue, ATP luminescence, 38.5C; percent above DMSO median, 100 means doubled; growth rescue, % at 18.8 µM; 320,000 tested, 1% active; AID 2716;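 active = every valid replicate shows activation above 250% relative to neutral control wells; inactive = the rest, any valid replicate at or below 250%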;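 note: OY570 slx delta 5 strain wells were the positive control but not used for scaling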
Yeast Mot1 SUMO – yeast SUMO pathway inhibition in dose response; shares compounds with Mot1-301 SUMO; growth activity, percent, % at 42 µM; S. cerevisiae Mot1-301 galactose growth, ATP luminescence, 24 h; -100 = growth of slx-deleted rescue strain; 2,300 tested, under 10 active;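 active = Signal drops as the depositor expects, and the fitted half-maximal dose is no more than ten times the top valid tested dose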;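 note: more negative values mean stronger growth rescue toward the control strain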
Starred values were filed as active, the others as inactive; x = no result given; + = active, no number; [ ] = another dose, or the depositor's remark. Sampled rows, rich in hits. Any-hit rate of the full collection: about 2%.

SMILES | MsrA inhibitor | PKA-R2B activ | bovine MsrA act | PKA-R1A act | Mot1-301 SUMO | Yeast Mot1 SUMO
CN(C)NC1=CC(=[N+]2CCCC2)CC(C)(C)C1 | 1 | 6 | -5 | 13 | 21 | x
CCOC(=O)c1[nH]c(C)c(C(=O)OCC)c1C | -1 | -4 | -3 | -8 | -8 | x
COc1ccccc1/C=C/C(=O)NC(=S)Nc1ccccn1 | 2 | 4 | -5 | -2 | -19 | x
CC(C)CCNC(=O)Nc1ccc2c(c1)N(C)C(=O)CS2 | 0 | -10 | -8 | -2 | + | 0
O=C(NCCCn1ccnc1)c1ccc2ccccc2c1 | -1 | 7 | -3 | -2 | -14 | x
Nc1ncnc2c1ncn2[C@@H]1O[C@H](C(=O)N2CCC[C@@H]2C(=O)OCc2ccccc2)[C@@H](O)[C@H]1O | -1 | x | -7 | x | x | x
Cc1cc(C)n(C(=O)CNC(=O)c2ccc3c(c2)OCCO3)n1 | 0 | 13 | 3 | -1 | 601* | 0
COCc1[nH]nc2c1C(c1ccc(F)cc1)N(Cc1ccccc1)C2=O (stereo unspecified) | -1 | x | x | x | x | x
Cc1[nH]nc(N)c1-c1ccc(Cl)cc1 | 0 | -12 | -2 | -5 | 287* | x
CS(=O)(=O)c1ccc(Cl)c(NC(=O)c2ccc3ccccc3c2)c1 | 0 | -19 | -2 | -15 | + | 0
Clc1ccc(SCCOCCN2CCCCC2)cc1 | -1 | 5 | -5 | -6 | 184 | x
COCCn1c(=O)[nH]c(=O)c2cc(C(=O)c3cc(Cl)ccc3O)cnc21 | x | -6 | -8 | -18 | 838* | 0
CN(Cc1ccc(C(C)(C)C)cc1)C(=O)c1ccc2c(=O)n3c(nc2c1)CCC3 | 0 | -8 | -1 | 4 | 399* | 0
C=CCCN1[C@@H](Cc2ccccc2)COc2ccccc2S1(=O)=O | 0 | x | x | x | x | x
COc1ccc(C2=NS(=O)(=O)N(C)C(C(=O)NC3CCCCC3)=C2)cc1 | 3 | 6 | -10 | 3 | 5 | x
COc1ccccc1C(=O)N(NC(=O)Oc1ccccc1)C(C)(C)C | 1 | -14 | -2 | -4 | 549* | 0
C=CC(=O)NC1CC2CCC1(C)C2(C)C (stereo unspecified) | -2 | -1 | -2 | -1 | 459* | 1
COCCn1c(SCC(=O)N2CCCC2)nnc1-c1ccoc1C | -2 | -2 | -4 | 3 | + | 0
Cn1c(=O)c2c(SCc3ccccn3)nc(CC(C)(C)C)nc2n(C)c1=O | 0 | 1 | -1 | 4 | -14 | x
Cc1ccc(S(=O)(=O)N2c3ccc(S(N)(=O)=O)cc3CC2C)cc1 (stereo unspecified) | 0 | 1 | 4 | -4 | + | 1
O=[N+]([O-])c1ccc(N2CCN(S(=O)(=O)c3ccc(Cl)cc3)CC2)cc1NCc1cccnc1 | 1 | 1 | -9 | -6 | x | x
O=C(NC(=S)Nc1cccc2ncccc12)c1ccco1 | -1 | -1 | -3 | 4 | 347 | x
COc1ccc(C(=O)N/N=C/c2ccccn2)cc1OC | 1 | -1 | -2 | -7 | 319 | x
CS(=O)(=O)N(CCc1ccccc1)CC(=O)NCc1cccnc1 | 0 | -9 | -9 | -5 | 854* | 0
O=C(CCC(=O)OC(C(=O)c1ccccc1)c1ccccc1)Nc1ccccc1 (stereo unspecified) | 0 | 2 | -2 | 7 | 415* | -1[21 µM]
SMILES | MsrA inhibitor | PKA-R2B activ | bovine MsrA act | PKA-R1A act | Mot1-301 SUMO | Yeast Mot1 SUMO
O=C(NCc1cccnc1)Nc1cccc(NC(=O)NCc2cccnc2)c1 | 2 | 9 | -6 | 4 | 12 | x
COc1ccc(N(C(=O)c2ccco2)C(C(=O)NC2CCCCC2)c2ccccc2)cc1 (stereo unspecified) | -1 | 4 | 0 | -16 | 694* | 1
COc1cccc(/C=N/NC(=S)Nc2cccc(C(=O)O)c2)c1 | 3 | 1 | -5 | -1 | 10 | x
CCN(CC)c1nc2c(c(=O)[nH]c(=O)n2C)n1CCOc1ccccc1 | 1 | -2 | -5 | -2 | 710* | 0
COC(=O)CCC(=O)OC1(C)C(=O)C2=CN(CCc3c[nH]c4ccccc34)C(c3ccc(OC)cc3)=CC2=C(Br)C1=O (stereo unspecified) | x | 13 | -4 | 1 | 419* | 0
Cc1ccc(-c2nc3c(c(SCC(=O)N4CCOCC4)n2)Cc2c(CO)cnc(C)c2O3)cc1 | 2 | 2 | -3 | -1 | -7 | x
Cc1cc(=O)n2[nH]c(-c3ccc(F)cc3)nc2n1 | -1 | -2 | -2 | 2 | 551* | 0
CSc1ccccc1NC(=O)COc1nsnc1N1CCOCC1 | 1 | -3 | -12 | -6 | 413* | 0
CCC(CC)C(=O)N(C)c1c(C)nc2c(OCc3ccc(Cl)cc3)cccn12 | -1 | x | 1 | x | x | x
O=C(C(=O)N1CCC(CNS(=O)(=O)c2cc(C(F)(F)F)cc(C(F)(F)F)c2)CC1)c1cccs1 | 0 | x | x | x | x | x
CC(C)CCCN1CCN=C1Nc1ccccc1 | 0 | 9 | 0 | -1 | 596* | 0
Cc1cc(Br)c2nc(-c3ccc(Cl)cc3)c(Cc3cccc(Cl)c3)n2c1 | 0 | x | x | x | x | x
CC(C)[C@H](NC(=O)c1cccs1)C(=O)N1CCC[C@H]1C(=O)NCc1ccccc1 | 0 | x | x | x | x | x
Nc1ccn([C@@H]2O[C@H](C(=O)N3CCN(C(=O)N4CCCCC4)CC3)[C@@H](O)[C@H]2O)c(=O)n1 | 0 | x | x | x | x | x
CC(=O)NC1(C(F)(F)F)C(=O)Nc2c1c(=O)n(C)c(=O)n2C (stereo unspecified) | -2 | -12 | -7 | -3 | 4 | x
Cc1ccc(C)c(S(=O)(=O)N/N=C/c2ccc(F)cc2)c1 | 0 | -19 | -4 | 1 | 9 | x
CCOc1ccc(N(CC(=O)NC2CCC(C)CC2)S(=O)(=O)c2c(C)noc2C)cc1 (stereo unspecified) | 0 | -5 | -9 | -5 | 461* | 0
CC(C(=O)NCCN1CCOCC1)(c1ccccc1)c1ccccc1 | 0 | 3 | -2 | 3 | 667* | 0
Cc1cccc(NC(=O)C2CC(O)CN2C(=O)OCc2ccccc2)c1 (stereo unspecified) | -1 | 6 | 0 | -3 | 2 | x
O=C(N[C@H](C(=O)N1CCC[C@H]1C(=O)NC1CCCC1)c1ccccc1)c1ccccc1 | 0 | x | x | x | x | x
COCCCNC(=O)c1cc2cc([N+](=O)[O-])cc(OC)c2oc1=O | 0 | -7 | -2 | -11 | 406* | 1
COc1ccc2cc3cc(C(=O)NCc4ccc5c(c4)OCO5)oc3nc2c1 | 0 | 8 | -7 | 0 | 53 | x
COC(=O)C1=C(C)N(Cc2ccc(C(F)(F)F)cc2)C(=NCc2ccc(C(F)(F)F)cc2)NC1c1cccc(C(F)(F)F)c1 (stereo unspecified) | -2 | x | x | x | x | x
CC(NC(=O)C1CCCN(S(=O)(=O)N2CCOCC2)C1)c1ccccc1 (stereo unspecified) | 1 | -4 | -3 | -15 | 368* | 0

Screening results from PubChem.
